Reference: ChEMBL document CHEMBL4888484, “Replenishing the malaria drug discovery pipeline: Screening and hit evaluation of the MMV Hit Generation Library 1 (HGL1) against asexual blood stage Plasmodium falciparum ,using a nano luciferase reporter read-out” (2022)
Screen size: about 4,800 compounds; about 420 (8.8%) showed an effect of 50% or more. The list comes from a sample in which strong results are over-represented; it also holds similar structures and randomly drawn compounds.

The molecules below were run on Plasmodium falciparum (assay: Confirmatory screen in NF54 nanoGlo assay, in single point, at 2uM, 72h). Conditions: timepoint 72 hour.
Format: functional, Erythrocyte
`Cc1ccc(S(=O)(=O)N2CCCC(=O)c3ccccc32)cc1` was tested, and the “% Inhibition” value was -3%. In the case of `Cc1cc(F)ccc1CS(=O)(=O)N1CCC(CN2CCOCC2)CC1`, the “% Inhibition” value is reported as -8%. `Cc1ccc(Cn2c(=O)c(N3CCC[C@H](C(=O)NCc4ccccc4F)C3)nc3ccccc32)cc1` was tested, and the “% Inhibition” value was -4%. With `CC(=O)N(c1ccccc1)[C@H]1C[C@@H](C)N(C(=O)C(F)(F)F)c2ccccc21` the “% Inhibition” value was 9%. `Cn1ncc2c(NCCO)nc(N3CCCCCC3)nc21` was tested, and the “% Inhibition” value was 5%. With `C[C@H]1CCCN(C(=O)CNC(=O)Cc2ccccc2)CC1` the “% Inhibition” value was -9%. `CCOC1CC2(CCN(Cc3cc(Cl)c(OC)cc3Cl)C2)C1` (stereo not drawn) was tested, and the “% Inhibition” value was 1%. `Cc1cncc(C(=O)N2CC(n3cnnc3C)C2)c1` was tested, and the “% Inhibition” value was -19%. In the case of `Cc1cc(N2C(=O)CCS2(=O)=O)cc(C)c1S(=O)(=O)NCc1ccccn1`, the “% Inhibition” value is reported as 2%. For `O=C(O)c1cc2c(cc1C(=O)Nc1ccc(Cl)cc1)=[O+]c1ccccc1-c1ccccc1[O+]=2`, the “% Inhibition” value was -17%. For `Cc1cc(-c2nnc3n2CC(C)(C)CC3)c(C)o1`, the “% Inhibition” value was 2%. For `COc1ccccc1OCc1nn2c([C@H]3CCCN(S(C)(=O)=O)C3)nnc2s1`, the “% Inhibition” value was -3%. In the case of `CCC(=O)N1CCc2sc(C(=O)NC3CCN(Cc4ccccc4)CC3)cc2C1`, the “% Inhibition” value is reported as -5%. For `CC1CCCC(C)N1C(=O)CN(C)c1cccc2cccnc12` (stereo not drawn), the “% Inhibition” value was -7%. For `CCCCn1nc(NC(=O)c2cc(C3CC3)[nH]n2)cc1C`, the “% Inhibition” value was -2%. In the case of `FC(F)Oc1ccc(-c2c[n+](-c3cccc(C(F)(F)F)c3)c3n2CCCCC3)cc1`, the “% Inhibition” value is reported as 44%. In the case of `C[n+]1ccc(-c2ncc(-c3ccccc3)o2)c2ccccc21`, the “% Inhibition” value is reported as 75%. In the case of `O=C(NCc1ccccc1OC1CCC1)N(CCO)C1CC1`, the “% Inhibition” value is reported as -2%. `Cc1cccc(C(=O)N[C@H]2CCN(c3ccccc3)C2=O)c1` was tested, and the “% Inhibition” value was 13%. With `COc1ccc(-c2cc3n(n2)C[C@@](C)(C(=O)NCc2ccccc2OC)N(c2cccc(OC)c2)C3=O)cc1` the “% Inhibition” value was 49%. `CNCCCNC(=O)c1ccc(Br)cc1C` was tested, and the “% Inhibition” value was 5%. For `Cc1cc(N)n(-c2nc(-c3ccccc3)cc(=O)[nH]2)n1`, the “% Inhibition” value was 1%. `CCNc1nc(C)cc(Nc2ccc(NS(=O)(=O)c3c(C)noc3C)cc2)n1` was tested, and the “% Inhibition” value was 92%. With `CC(=O)c1cccc(NC(=O)[C@@]23CCC(=O)N2c2ccccc2C(=O)N3C)c1` the “% Inhibition” value was 76%. In the case of `CCc1nnc2ccc(S(=O)(=O)Nc3ccc(F)c(F)c3)cn12`, the “% Inhibition” value is reported as -6%. In the case of `CCc1c(NC(=O)[C@@H](C)C2CC2)nnn1CCc1ccc(OC)cc1`, the “% Inhibition” value is reported as -1%. In the case of `COc1ccc(CNC(=O)[C@H](C)n2ccc3cc(S(=O)(=O)N4CCCC4)ccc32)cc1OC`, the “% Inhibition” value is reported as 0%. In the case of `CCOC(=O)N(c1ccccc1)[C@H]1CC(=O)N(c2ccccc2)C1=O`, the “% Inhibition” value is reported as 1%. For `COc1ccc(Nc2nnc(-c3ccc(NC(=O)C(=O)NCCCn4ccnc4)cc3)s2)cc1`, the “% Inhibition” value was 56%. In the case of `Cc1sc2nc(-c3ccccn3)nc(NCC(=O)N3CCC(O)CC3)c2c1-c1ccccc1`, the “% Inhibition” value is reported as 23%. With `Cc1c(C)n(CC(O)CNC(C)c2ccccc2)c2c(Cl)cccc12` (stereo not drawn) the “% Inhibition” value was 64%. `COCCCN1CC(=O)N[C@@H]2CN(C(=O)CCc3cccnc3)CC[C@@H]2OCc2cccc(c2)Oc2cc(ccc2OC)C1` was tested, and the “% Inhibition” value was 14%. In the case of `Cn1cc(N)c(Oc2ccc3c(c2)OCO3)n1`, the “% Inhibition” value is reported as 0%. With `C#CCN1C(=O)N[C@@](CC)(C(C)C)C1=O` the “% Inhibition” value was 10%. In the case of `Nc1ncc(C(=O)N2CCC3(CCCCCC3)C2)s1`, the “% Inhibition” value is reported as 98%. In the case of `Cc1cccc(N2CCN(C(=O)c3ccc4c(c3)C(=O)N(c3cc(C)on3)C4=O)C[C@@H]2C)c1`, the “% Inhibition” value is reported as -3%. In the case of `Cc1cccc(C(=O)Nc2c(C#N)c(-c3ccccc3)c(-c3ccccc3)n2Cc2ccccc2)c1`, the “% Inhibition” value is reported as 3%. `O=C(Cn1c(=O)n(Cc2nc(-c3ccccc3)no2)c(=O)c2ccccc21)Nc1cccc(Cl)c1` was tested, and the “% Inhibition” value was 5%. `CCN(CC)CCCNC(=O)c1ccc(-c2nc(CS(=O)(=O)c3ccccc3)c(C)o2)cc1` was tested, and the “% Inhibition” value was -10%. In the case of `Oc1ccc(-c2nnc(-c3ccc(O)cc3)nn2)cc1`, the “% Inhibition” value is reported as 51%. For `O=S(=O)(c1ccc(F)cc1)n1ccc(-c2cccc(OCc3ccc(Cl)cc3Cl)c2)n1`, the “% Inhibition” value was -4%. With `Cc1ccc(NC(=O)Nc2cccc(-c3ccc(N4CCN(C)CC4)nn3)c2)cc1C` the “% Inhibition” value was 10%. For `CN(C(=O)C1C(C(=O)O)C1(C)C)c1ccccc1OC(F)F` (stereo not drawn), the “% Inhibition” value was -2%. In the case of `CCC1CN2CCCC2CN1C(=O)Nc1nc2ccccc2s1` (stereo not drawn), the “% Inhibition” value is reported as -1%. `COc1ccc(N(Cc2ccc(F)cc2)S(=O)(=O)c2ccc3nncn3c2)cc1` was tested, and the “% Inhibition” value was -13%. With `Cc1cc(NC(=O)C(=O)NC2CC(C)CC(C)(C)C2)n(-c2nc3c(c(=O)[nH]2)CCC3)n1` (stereo not drawn) the “% Inhibition” value was 90%. In the case of `C#CCCCCC(=O)Nc1ncccc1Cl`, the “% Inhibition” value is reported as -2%. For `COc1ccc2cc3n(c2c1)C[C@](C(=O)NC1CCCCCC1)(c1ccccc1)N(Cc1ccccc1F)C3=O`, the “% Inhibition” value was -17%. For `Cc1cc(C)n(-c2nnc(-c3ccccc3)c(-c3ccccc3)n2)n1`, the “% Inhibition” value was 2%. In the case of `C=CCS(=O)(=O)NC(=O)c1cc(C)c(C)cc1Cl`, the “% Inhibition” value is reported as -2%. For `CN1CCC2C(CCN2C(=O)Nc2ccc(Cl)c(C(F)(F)F)c2)C1` (stereo not drawn), the “% Inhibition” value was 2%. With `CCCN(CCC)CCN1C(=O)[C@@H]2C(C(=O)Nc3cc(Cl)cc(Cl)c3)[C@@H]3C=C[C@]2(O3)C1C(=O)NC1CCCCC1` (stereo partly drawn) the “% Inhibition” value was -3%. `O=C(Cc1ccc(N(Cc2cccc(F)c2)C(=O)C2CCCC2)cc1)NCCN1CCCCC1` was tested, and the “% Inhibition” value was 54%. In the case of `Cc1cc(C(=O)NCCCN2CCCC2=O)nn1C(F)F`, the “% Inhibition” value is reported as -13%. With `COc1ccc(Cl)cc1C(=O)Nc1cc(C2CC2)nn1-c1nc(C)cc(=O)[nH]1` the “% Inhibition” value was 66%. `CCn1cc(Cl)c(C(=O)N2N=C3/C(=C/c4ccc(C)cc4)CCCC3C2c2ccc(C)cc2)n1` (stereo not drawn) was tested, and the “% Inhibition” value was 7%. In the case of `Cc1ccc(S(=O)(=O)Nc2c(S(=O)(=O)c3ccccc3)c3nc4ccccc4nc3n2CCc2ccccc2)cc1`, the “% Inhibition” value is reported as 97%. With `Cc1nc([C@@H]2CCCN2c2nc(C3CCCC3)ns2)no1` the “% Inhibition” value was -6%. For `CC(C)(C)c1nc(CNc2ccc(S(=O)(=O)CCO)cc2)no1`, the “% Inhibition” value was -9%. For `CN1CCC[C@H](C(=O)Nc2nc(C3CC3)cs2)C1`, the “% Inhibition” value was -12%. For `O=C(CNC1=NC(=O)C(c2ccccc2)(c2ccccc2)N1)NCc1ccc(F)cc1`, the “% Inhibition” value was -1%. For `Cc1nnc(Cn2ncnc2-c2ccccc2Cl)o1`, the “% Inhibition” value was -3%. In the case of `Clc1cccc(CNc2cc(-c3ccco3)n[nH]2)c1`, the “% Inhibition” value is reported as -7%. With `Cc1ccc(CN2CCN(C[C@@H](O)Cn3c4ccccc4n4c(=O)cc(C)c(C#N)c34)CC2)c(C)c1` the “% Inhibition” value was 89%. With `O=C(Nc1nncs1)c1cccc(C(=O)Nc2nncs2)n1` the “% Inhibition” value was 68%. In the case of `CCc1ncoc1C(=O)NCC(F)(F)c1cc(F)cc(F)c1`, the “% Inhibition” value is reported as -10%. In the case of `O=C(NCCN1CCCCC1)c1n[nH]c2c1CCc1ccccc1-2`, the “% Inhibition” value is reported as 1%. `Cc1cc(-c2cc(O)cc(CC[C@H]3CCCCN3)c2)ccn1` was tested, and the “% Inhibition” value was 79%. `O=C(COCC(=O)Nc1cccc(Cl)c1Cl)NCCC1=CCCCC1` was tested, and the “% Inhibition” value was -3%. In the case of `Cc1csc(C(C)(C)NC(=O)NCCC2=CCCC2)n1`, the “% Inhibition” value is reported as -3%. `O=C(CN1CCN(Cc2ccccc2F)C1=O)NC1CCCCCCC1` was tested, and the “% Inhibition” value was -11%. In the case of `COc1ccnc(NCc2ccc(N3CCOCC3)cc2)n1`, the “% Inhibition” value is reported as -3%. `CN(C(=O)Cc1cc(Br)ccc1F)c1nncn1C` was tested, and the “% Inhibition” value was 9%. In the case of `Cc1ccc(NC(=O)Cn2cnc3nc(N(C)Cc4ccccc4)sc3c2=O)c(Br)c1`, the “% Inhibition” value is reported as -14%. With `CCOC(=O)c1c(CN2CCCC2)n(C)c2cc(-c3cccnc3)c(O)c(Cn3ccnc3)c12` the “% Inhibition” value was 60%. For `CCc1cc(C(=O)N2CCCCCC2)c2c(C3CC3)nn(-c3ccc(F)cc3)c2n1`, the “% Inhibition” value was 0%. With `Cc1ccc(C(=O)N[C@@H](C)CCc2ccccc2)cc1S(=O)(=O)N1CCN(C)CC1` the “% Inhibition” value was -20%. With `Nc1ncn(C(=O)c2ccc(Cl)cc2)n1` the “% Inhibition” value was -14%. For `CCN(C(=O)CN1C(=O)C(c2ccccc2)=NC12CCC(C)CC2)c1ccccc1` (stereo not drawn), the “% Inhibition” value was -9%. In the case of `CCCn1c(C)ccc(-c2noc(CCC(=O)NC3CCCC3)n2)c1=O`, the “% Inhibition” value is reported as -6%. With `Cc1ccc(-c2noc(CCC(=O)NC[C@H]3CCCO3)n2)c(=O)n1C(C)C` the “% Inhibition” value was -1%. For `O=C(NC(Cn1ccccc1=O)c1ccccc1)C1CCOC1` (stereo not drawn), the “% Inhibition” value was 2%. `COc1ccc(Cl)cc1C(=O)N(C1CCOCC1)[C@H]1CCCN(S(C)(=O)=O)C1` was tested, and the “% Inhibition” value was -9%. With `Cc1cc(C(=O)NCc2ccncc2)no1` the “% Inhibition” value was -11%. `Cc1cc(N2C(=O)CCS2(=O)=O)ccc1S(=O)(=O)NC1CCCC1` was tested, and the “% Inhibition” value was 7%. In the case of `Cc1nc2sc(C(=O)Nc3ccc4ccccc4c3)c(N)c2c(C)c1C`, the “% Inhibition” value is reported as 2%. `COc1cc(C(c2c(C)n(C)n(-c3ccccc3)c2=O)c2c(C)n(C)n(-c3ccccc3)c2=O)c(Br)c(Br)c1OCc1ccccc1` was tested, and the “% Inhibition” value was 7%. For `COc1ccc(NC(=O)Cc2c(C)nn(-c3nc(C)cs3)c2O)c(OC)c1`, the “% Inhibition” value was -7%. In the case of `CCc1ccc(CNC(=O)C2(N3CCOCC3)CCC2)s1`, the “% Inhibition” value is reported as -5%. With `CNC(=O)CNC(=O)c1cccc(Cl)c1` the “% Inhibition” value was -1%. With `Cc1nnc(NC(=O)[C@H](C)c2ccc(-c3ccccc3)c(F)c2)s1` the “% Inhibition” value was -19%. For `O=C(Nc1cccc2cccnc12)N1CCOCC1CC(O)c1cccs1` (stereo not drawn), the “% Inhibition” value was 0%. In the case of `C[C@H]1CCCN(S(=O)(=O)NCC(=O)Nc2ccccn2)C1`, the “% Inhibition” value is reported as -15%. With `NC(=O)C1CCN(CCC(=O)N2CCc3cc4ccc3[C@@H]2c2cccc(c2)OCCCNC(=O)c2cc(ccc2O)O4)CC1` the “% Inhibition” value was 96%. In the case of `COc1c(Br)cc(Br)cc1C(N)=O`, the “% Inhibition” value is reported as -5%. In the case of `CCOc1ccc2ccccc2c1C(=O)Nc1cc(C)nn1-c1nc2c(c(=O)[nH]1)CCC2`, the “% Inhibition” value is reported as 94%. In the case of `COc1cccc(N2CCN(C3=NC(=O)[C@@H](C#N)C4(CCCC4)N3)CC2)c1`, the “% Inhibition” value is reported as 2%. `COc1ccc(Cl)cc1S(=O)(=O)c1cnc(N2CCOCC2)nc1N` was tested, and the “% Inhibition” value was -2%. In the case of `Cc1cc(NC(=O)c2ccccn2)n(-c2nc3ccccc3o2)n1`, the “% Inhibition” value is reported as 88%. `O=C(NC1=NN2C(=NC(c3ccc(Cl)cc3)=C[C@H]2c2ccc(F)cc2)N1)c1ccc(Cl)cc1` was tested, and the “% Inhibition” value was 32%. `O=S(=O)(Cc1ccno1)NCCc1ccccc1OC(F)F` was tested, and the “% Inhibition” value was 2%. In the case of `CN(C)C(=O)NCCc1ncc(C(F)(F)F)cc1Cl`, the “% Inhibition” value is reported as -5%. For `O=C(c1ccco1)N1CC(n2cnnc2[C@@H]2CCCO2)C1`, the “% Inhibition” value was -2%.
